Screening data as filed in PubChem.
Hits are enriched below; roughly 12% of the tested compounds scored in any of these assays.
FMDV antiviral – High Throughput Screening for Foot and Mouth Disease Virus Antivirals | Potency, µM (doses to about 57.9 µM), hits mostly inhibitors | AID 1159524, 2015 | FMDV antiviral cell-based qHTS | actives 1.2% (n = 410,000); calls by dose curve; tested in HEK293T cells; also: read-out not given here; nearly all actives have a fitted effect of over 45% in size
Shiga inhibitor – A qHTS for Small Molecule Inhibitors of Shiga Toxin. actives 9.2% (n = 290,000). inhibition, % at 38.7 µM. Vero cells, Shiga toxin protein synthesis inhibition reporter; in the data active = inhibition mostly above about 28%, no sharp cut-off; inactive = mostly below about 43%
Sm TGR inh – qHTS Assay for the Inhibitors of Schistosoma Mansoni Peroxiredoxins; purified TGR, DTNB reduction, TNB absorbance 405 nm; Potency, µM (titrated, usually from 114 µM), hits mostly inhibitors; AID 485364, 2010; actives 3% (n = 360,000); active = well fitted inhibition curve with a large enough effect; inconclusive = small, poorly fitted or top-dose-only effect; inactive = no such curve, though single readings can be large or run the other way; also: nearly all actives have a fitted effect of over 60% in size
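First, TGR (20 nM dispensed) and NADPH were mixed with compound. Second, a 15 min room-temperature incubation followed. Third, further NADPH and then DTNB were added to start the reaction. Finally, TNB absorbance was monitored kinetically.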
Cycloheximide cs – Cycloheximide Counterscreen for Small Molecule Inhibitors of Shiga Toxin | cell reporter, cycloheximide protein synthesis inhibition counterscreen | max response, % | actives 12% (n = 300,000) | AID 2314, 2010; in the data active = max response mostly above about 13%, no sharp cut-off; inactive = mostly below about 14%; also: read at 38.3 µM for the half of the compounds with a filed dose
Hits are given with their value; - = inactive; ? = inconclusive; . = no result given; + = active, no number.

SMILES | FMDV antiviral | Shiga inhibitor | Sm TGR inh | Cycloheximide cs
O=C(NCCN1CCOCC1)c1cc2ccccc2oc1=O | - | 35 | - | -
O=C(O)c1ccc2c(c1)C(=O)N(CCC1=CCCCC1)C2=O | - | - | - | -
CCC(CC)C(=O)Nc1nnc(-c2cccs2)s1 | - | - | - | 21.2
O=C(Nc1ccc(C(=O)Nc2ccc(C(=O)Nc3ccc(S(=O)(=O)O)c4cc(S(=O)(=O)O)cc(S(=O)(=O)O)c34)cc2)cc1)Nc1ccc(C(=O)Nc2ccc(C(=O)Nc3ccc(S(=O)(=O)O)c4cc(S(=O)(=O)O)cc(S(=O)(=O)O)c34)cc2)cc1 | - | . | . | .
Cc1ccc(C(=O)c2ccc(C)cc2)cc1 | - | 79 | - | 40
COc1ccc(N2CCN(C(=O)Cn3nc(Cc4cccnc4)c4ccccc4c3=O)CC2)cc1 | - | . | - | .
O=C(Nc1ccc(N2CCOCC2)c(Cl)c1)c1cccnc1Cl | - | - | - | -
COc1cc(OC)c(-c2nn3c(-c4ccco4)nnc3s2)cc1OC | - | - | 11.2µM | -
CC1(C)C2CC=C(/C=N/NC(=O)c3ccc(O)cc3)C1C2 (stereo not given) | - | - | - | 15
O=C(Nc1cccc(F)c1)N1CC2(CCN(C(=O)c3cccc(F)c3)CC2)C1 | - | . | . | .
O=C1CC(c2cccc(O)c2)c2c(nc(SCc3ccccc3F)[nH]c2=O)N1 (stereo not given) | - | . | - | .
Cc1ccc(-c2nnn(CC(=O)N(Cc3ccco3)C(C(=O)NC(C)(C)C)c3cccs3)n2)o1 (stereo not given) | - | - | 18µM | -
Cc1nnc(SCC(=O)Nc2ccccc2)c2ccccc12 | - | 46 | - | 48
CCN(CC)c1ccc(/C=C(/C#N)c2nc3ccc(C)cc3[nH]2)c(OC(C)C)c1 | - | - | - | 14.7
CCOc1ccccc1C(=O)N[C@H](C(=O)OCc1cc(=O)oc2cc(C)ccc12)C(C)C | - | - | - | 26.3
CSCCC1C(C#N)=C(N)Oc2n[nH]c(-c3cccs3)c21 (stereo not given) | - | - | 13µM | -
Cc1ccc(S(=O)(=O)N2CCOC23CCN(C(=O)c2cc(Cl)ccc2Cl)CC3)cc1 | - | - | - | -
O=C(NCCC1=CCCCC1)c1ccc2c(c1)N(Cc1ccccc1)C(=O)c1ccccc1S2(=O)=O | - | . | - | .
CCCCn1c(-c2ccc(C)cc2)c(C)n2c3c(=O)n(C)c(=O)n(C)c3nc12 | ? | . | - | .
O=C(Cc1ccc([N+](=O)[O-])cc1)Nc1ccc2c(c1)OCO2 | - | - | - | -
CCOC(=O)c1cccc(Nc2c3c(nc4ccccc24)CCC3)c1 | ? | . | - | .
CCCC(=O)C1=C(c2cccc(OC)c2)N(C(=O)CCC)n2c(C)nnc2S1 | - | . | - | .
CC(=O)Nc1ccc(SCC(=O)Nc2ccc3c(c2)OCCO3)cc1 | - | . | . | .
COc1ccc(C(=O)Nc2cccc(C(=O)NCc3ccco3)c2)cc1 | - | - | - | 12
O=C(NCc1ccccn1)C(=O)NCc1ccccn1 | - | - | - | -
SMILES | FMDV antiviral | Shiga inhibitor | Sm TGR inh | Cycloheximide cs
S=C(NCCc1ccccc1)N1CCOCC1 | - | 75 | - | 40
Cc1ccccc1S(=O)(=O)Nc1nc2ccccc2nc1Cl | - | - | - | -
N#C/C(=C/c1cn(Cc2ccc(F)cc2)c2ccccc12)C(=O)Nc1cccc(Cl)c1 | ? | . | - | .
Cc1nn2cc(-c3ccc(Cl)cc3)nc2s1 | - | 112 | - | 59
O=C(Nc1ccccc1F)c1cnc(N2CCCCC2)c2ccccc12 | - | . | - | .
CCc1ccc(S(=O)(=O)/N=C2\C=CC(=O)c3ccccc32)cc1 | . | - | 8.9µM | -
CCCCC[C@]12Cc3cc(OC)c(OC)cc3C(O1)c1c(cc(C)n(-c3ccccc3)c1=O)O2 | . | - | ? | -
COc1ccc(C2c3cc(OC)c(OC)cc3CC(=O)N2c2ccc(C)c(F)c2)cc1 (stereo not given) | - | . | - | .
CCOc1ccc(-c2nc(CN3CCCC(C(=O)N4CCOCC4)C3)c(C)o2)cc1 (stereo not given) | - | 31.0 | - | 17.6
COc1cccc(NC(=O)C2CC(=O)N=C(N)S2)c1 (stereo not given) | - | - | - | -
CCCN(C(=O)Cn1c(=O)oc2cc(Cl)ccc21)c1ccc(C(C)C)cc1 | - | . | - | .
CCCCCn1c(CCCNC(=O)c2ccc(Cl)cc2)nc2ccccc21 | - | . | - | .
COc1cc(SC)ccc1C(=O)OCC(=O)NCC(C)C | - | - | - | 25.3
Cc1ccsc1CN(C)C(=O)C1CCC(=O)N(CCc2cccc(F)c2)C1 (stereo not given) | - | 52.9 | - | 36.4
CC(C)(C)C1=CC(=O)C(=O)C(C(C)(C)C)=C1 | 28µM | - | 20µM | -
Cc1ccc(-c2nc(N3CCOCC3)sc2C(=O)N2CCOCC2)cc1 | - | 23.8 | - | -
CCCCCOc1ccc(CSCCNC(=S)Nc2ccccc2)cc1 | - | - | - | 24
COc1cccc(NC(=O)Nc2ccc3c(c2)CCC3)c1 | - | 75 | - | 39
Cc1ccc(CN2CCN(C3CCN(C(=O)Nc4ccccc4C(F)(F)F)CC3)C(=O)C2=O)cc1 | - | . | - | .
NC(=S)Nc1cccc2cn[nH]c12 | - | - | - | -
CC(C(=O)NCc1ccco1)n1cc(C(=O)c2ccco2)c2ccccc21 (stereo not given) | - | - | - | 15
O=C(NC(=O)N1CCN(c2ccccc2)CC1)c1ccc(Cl)cc1 | - | + | - | 42
Cc1ccccc1-c1ncc(CN2CCN(C3CCCCC3)C(CCO)C2)cn1 (stereo not given) | - | - | - | 22
CCOC(=O)c1noc2ncnc(Nc3cccc(C(F)(F)F)c3)c12 | - | . | - | .
CC(CC(=O)c1cccs1)CC(=O)c1cccs1 | . | + | - | 56
SMILES | FMDV antiviral | Shiga inhibitor | Sm TGR inh | Cycloheximide cs
Cc1nc2c(-c3ccccc3)c(C)nn2c(C)c1CCC(=O)NCc1ccc(Cl)cc1 | ? | . | - | .
COc1ccc(C2=C(C(C)=O)Sc3nnc(-c4ccc(Cl)cc4)n3N2C(C)=O)cc1OC | - | . | - | .
O=C1N=C(N2CCCC2C(=O)O)S/C1=C\c1ccco1 (stereo not given) | - | - | 7.08µM | -
CCCCN(C(=O)CCC(=O)O)C1CC(=O)N(c2ccc(OCCC)cc2)C1=O (stereo not given) | - | - | - | -
COCc1cc(C)nc2sc(C(=O)Nc3ccc(OC)cc3)c(N)c12 | - | - | - | 29
CC(=O)Nc1ccccc1C(=O)OCC(=O)c1ccccc1Cl | - | 53 | - | 24
Cc1ccc(CNc2nc3ccccc3n3c(C)nnc23)cc1 | - | . | - | .
COc1cc(C2Nc3ccccc3C(=O)N2c2ccc(Cl)cc2)c(Cl)cc1OCC(=O)O (stereo not given) | - | 70.9 | - | 53.9
CCS(=O)(=O)c1ncc(Cl)c(C(=O)Nc2ccccc2OC)n1 | 3.55µM | . | - | -
c1ccn2c(SCc3ccc4c(c3)OCCO4)nnc2c1 | - | 98.1 | - | 51.3
CCNc1ccc(Br)cc(C(=O)/C=C/c2ccc(Cl)cc2)c1=O | ? | - | 10µM | -
Cc1ccc(NC(=O)COc2cccnc2[N+](=O)[O-])cc1S(=O)(=O)N1CCCCC1 | 40µM | - | - | -
C/C(=N\NC(=O)CNC(=O)c1cccs1)c1ccc(Cl)c(Cl)c1 | - | - | - | -
COCCn1c(-c2ccccc2)c(C)n2c3c(=O)n(C)c(=O)n(C)c3nc12 | 3.16µM | . | - | .
CCc1ccc(NC(=O)c2cnn(-c3ccccc3)c2C)cc1 | - | 59 | - | 63
